About 79,000 compounds went through this panel and 15% of them were active in at least one assay; those are over-represented in the sample as a whole. No stated cut-off is given here; in the data, active means growth inhibition above about 70%; inactive means the rest.
Tests used:
[1] = NCI Yeast Anticancer Drug Screen. Data for the rad50 strain (AID 155);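 further: 0% = growth of vehicle-only cultures of the same strain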; conditions: S. cerevisiae rad50 strain growth inhibition; at 50.0 µM; hits give high values
In short: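 Vehicle-treated cultures provide the reference for the growth inhibition reported for compound-exposed, repair-deficient yeast.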

[2] = NCI Yeast Anticancer Drug Screen. Data for the mec2-1 strain (AID 157); conditions: S. cerevisiae mec2-1 strain, at 50.0 µM, hits give high values
In short: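 Growth inhibition is read against vehicle-treated controls after compound exposure of the mec2-1 yeast strain, which is defective in DNA damage repair or cell cycle control.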

[3] = NCI Yeast Anticancer Drug Screen. Data for the sgs1 mgt1 strain (AID 161);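 further: 0% = growth of cultures given vehicle only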; conditions: S. cerevisiae sgs1 mgt1 strain, at 50.0 µM, hits give high values
In short: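 This yeast growth screen uses a strain with defined DNA-repair lesions; compound-treated growth is compared with vehicle-treated growth.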

[4] = NCI Yeast Anticancer Drug Screen. Data for the cln2 rad14 strain (AID 165);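 further: 0% = growth equal to vehicle treated cultures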; conditions: S. cerevisiae cln2 rad14 strain, at 50.0 µM, hits give high values
In short: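 Growth inhibition, relative to vehicle-treated controls, is the read-out. The test organism is a yeast strain with defined genetic alterations, cln2 rad14.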

[5] = NCI Yeast Anticancer Drug Screen. Data for the bub3 strain (AID 167); conditions: S. cerevisiae bub3 mutant strain, at 50.0 µM, hits give high values
In short: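 Mutant yeast screening strain plus compound; vehicle-treated cultures serve as the 0% inhibition reference.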

[6] = NCI Yeast Anticancer Drug Screen. Data for the mlh1 rad18 strain (AID 175); conditions: S. cerevisiae mlh1 rad18 strain growth inhibition; at 50.0 µM; hits give high values
In short: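 Cells of a genetically altered yeast strain, deficient in DNA damage repair, were treated with compound. Their growth was then compared with that of vehicle-treated cultures to give inhibition.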

Measured: growth inhibition

COc1cccc(NC(=O)C(=O)C(C(=O)c2ccccc2F)C2OC(=O)c3ccccc32)c1 (stereo not given)
inactive: [1] 15.6% | [2] 0.95% | [3] 35.5% | [4] 18.9% | [5] 7.85% | [6] 3.85%

CCN(CC)CCOCCN(CC)CC
inactive: [1] 4.15% | [2] -2.2% | [3] -5.25% | [4] -44.8% | [5] 0.1% | [6] 9.55%

CCCCCCCCCCCCCC(=O)CCCC
inactive: [1] -9.7% | [2] -8.4% | [3] 2.2% | [4] -22.5% | [5] -2.45% | [6] -18%

COC(=O)/C(C#N)=C/Sc1ccccc1
inactive: [1] 61.6% | [2] 33.7% | [3] 38% | [4] 7.2% | [5] 26.6% | [6] -7.7%

Cc1nc2scc(C)c2c(=S)[nH]1
inactive: [1] -0.85% | [2] 1.5% | [3] 6.75% | [4] -38.9% | [5] -11.8% | [6] -2.45%

NCCCC(NC(=O)CCCCCCCCN=C(N)N)C(O)CCCCCCCCN=C(N)N (stereo not given)
inactive: [1] 20.9% | [2] 14.8% | [3] 4.55% | [4] -6.8% | [5] 22.3% | [6] 0.75%

Cc1cc[n+](CC(=O)c2ccc(Br)cc2)cc1
inactive: [1] 22.8% | [2] 12.7% | [3] 18.4% | [4] 22.9% | [5] 4.35% | [6] 54.5%

CCCCCOC(=O)Nc1ccc(OCC)cc1
inactive: [1] -9.15% | [2] -4.95% | [3] -3.15% | [4] -21.9% | [5] -1.3% | [6] -4.25%

Cc1ccc(OC/C=N\N=C(N)N)cc1C
inactive: [1] -7.9% | [2] 16.4% | [3] 41.3% | [4] -6% | [5] 8.3% | [6] 17.1%

CSc1ncc2c(C#N)c3sc4ccccc4n3c(=O)c2n1
inactive: [1] 14.8% | [2] -8.05% | [3] 32.4% | [4] 12.4% | [5] 26.5% | [6] -21.1%

Cc1ccc(N=Nc2ccc(C)cc2NC(=O)/C=C/c2ccccc2)cc1
inactive: [1] -21.5% | [2] -34.5% | [3] 6.65% | [4] 8.4% | [5] -6.35% | [6] -8.65%

O=C1C=C(Nc2cccnc2)c2ccccc2C1=O
inactive: [1] 9.5% | [2] -7.2% | [3] 0.4% | [4] 8.5% | [5] 19.6% | [6] 8.8%

O=C1C=CC2C=CC1C=C2
inactive: [1] -1.55% | [2] 14.8% | [3] 23.2% | [4] 1.15% | [5] -7.7% | [6] 11.7%

O=C(/C=C/c1ccc(Cl)cc1)c1ccc(Cl)s1
inactive: [1] -52% | [2] -48.8% | [3] -23.1% | [4] -16.2% | [5] -16.1% | [6] -24.9%

CCN(CC)C1=CC(=O)OC1OC (stereo not given)
inactive: [1] -9.65% | [2] 12.5% | [3] 2% | [4] 8.1% | [5] 3.05% | [6] -4.2%

O=S(=O)(O)ON=C1c2ccccc2-c2ccccc21
inactive: [1] 0.6% | [2] -10.7% | [3] 10.4% | [4] 10.4% | [5] 6.55% | [6] -13.6%

Cc1cc(Cl)ccc1NC(=O)NC(C)(C)COC(=O)Nc1cccc(Cl)c1
inactive: [1] 26% | [2] -7.3% | [3] 23.4% | [4] 9.15% | [5] 16.1% | [6] 27.9%

CCOC(=O)/C=C/c1ccc([N+](=O)[O-])cc1
inactive: [1] 23.6% | [2] 26.6% | [3] 9.15% | [4] 2.55% | [5] -1.9% | [6] -0.05%

C[C@]1(CO)CCC[C@@]2(C)C1CC[C@H]1CC3C[C@]12CC[C@]3(C)O (stereo not given in full)
inactive: [1] 47.2% | [2] 8% | [3] 41.2% | [4] 28.4% | [5] 32.6% | [6] 54.3%

CCSCC1C(=O)C23C(O)C1CCC2C12COC3(O)C(O)C1C(C)(C)CCC2O (stereo not given)
inactive: [1] 16.6% | [2] 18.4% | [3] 7.45% | [4] 10.9% | [5] 2.4% | [6] 7.05%

— PubChem BioAssay (NCI)
